This passage reports Potency and outcome results from PubChem BioAssay (Tox21).

SMILES strings stand for the structures. A number with no mark means an inactive call. Inconclusive results are not listed. Active and inactive are the calls of the source. Unless noted, calls follow the shape of the full dose curve.

Experiment [1] can be described thus: Nuclear factor erythroid 2-related factor 2/antioxidant responsive element (Nrf2/ARE) small molecule agonists: qHTS cell viability counter screen in human keratinocytes (AID 1919968; active = well fitted curve in the direction sought with a large enough effect in the repeat runs; an effect the other way counts as inactive or inconclusive; also: nearly all actives have a fitted effect of over 55% in size; also: potency is read from the fitted curve at half-maximal effect). In outline: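 Parallel cytotoxicity read: KeratinoSens HaCaT cells, compound treatment 23 h, viability by CellTiter-Fluor fluorescence 1 h post-reagent.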
On the technique in general: Quantitative high-throughput screening tests each substance at several concentrations.

Experiment [2] in a line: Nuclear factor erythroid 2-related factor 2/antioxidant responsive element (Nrf2/ARE) small molecule agonists: luciferase reporter gene qHTS assay in human keratinocytes (AID 1919969; also: nearly all actives have a fitted effect of over 35% in size). (A reporter such as luciferase makes a cellular process visible.)
Experiment [3] deals with Gonadotropin-releasing hormone receptor (Homo sapiens) (UniProt P30968). The experiment can be described thus: Human gonadotropin-releasing hormone receptor (GnRHR) small molecule agonists, calcium flux assay in GnRHR-HEK293 cells (AID 1920063). Also: nearly all actives have a fitted effect of over 35% in size. In outline:
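Calcium flux, agonist mode, human GnRHR stably integrated in HEK293; dye 1 h at 37 C before compound; Ex/Em=480/540 kinetic read, 3 min; 15 concentrations, triplicate.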

For experiment [4], the target named is KiSS-1 receptor (Homo sapiens) (UniProt Q969F8). The experiment can be described thus: Human kisspeptin (KISS1R) small molecule agonists, calcium flux assay in KISS1R-HEK293 cells (AID 1920064; active = well fitted curve in the direction sought with a large enough effect in the repeat runs; an effect the other way counts as inactive or inconclusive). An outline of the steps:
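Triplicate 15-concentration series were applied to dye-loaded human KISS1R HEK293 cells, and agonist-evoked calcium fluorescence was captured for 3 min.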
(In general: Calcium flux is commonly read through the fluorescence of an indicator in the cells.)

Experiment [5] is described as follows: p53 small molecule agonists, cell-based qHTS assay with human liver microsomes (AID 1963577).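 Also: p53 response element beta-lactamase reporter cells with liver microsomes plus NADPH.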 An outline of the steps: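 Steps: plate p53RE-bla cells, incubate 5 h at 37 C; add compound in DMSO; add microsomes (0.5 mg/mL final) and NADPH (0.5 mg/mL final); incubate 16 h at 37 C; add LiveBLAzer, 2 h RT; read fluorescence.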
Experiment [6] is described as follows: p53 small molecule agonists, cell-based qHTS assay with rat liver microsomes (AID 1963578). In outline:
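Metabolic activation is supplied by rat liver microsomes with NADPH (each 0.5 mg/mL final). p53RE-bla cells incubate with compound 16 h at 37 C; reporter activity is measured by LiveBLAzer fluorescence.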

The nature of experiment [7]: p53 small molecule agonists, cell-based qHTS assay with rat liver microsomes: qHTS cell viability counter screen (AID 1963580). Also: nearly all actives have a fitted effect of over 45% in size. In outline: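 After the beta-lactamase ratio was read, CellTiter-Glo was added to the same wells and luminescence measured at 30 min; cells had been treated 16 h at 37 C with compounds, rat liver microsomes and NADPH (0.5 mg/mL final each).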

In experiment [8] the target is 5-hydroxytryptamine receptor 2A (Homo sapiens) (UniProt P28223). As to the kind of experiment: 5-hydroxytryptamine receptor 2A (HTR2A) small molecule antagonists, cell-based qHTS assay (AID 1963586). Also: nearly all actives have a fitted effect of over 45% in size. An outline of the steps:
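CHO cells stably expressing human HTR2A were plated for 18 h at 37 C, then loaded with calcium dye for 1 h. Compounds were preincubated 5 min at room temperature before DOI (4 nM solution) was added. Kinetic fluorescence was read for 3 min.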

Experiment [9] has the same target. The experiment can be described thus: 5-hydroxytryptamine receptor 2A (HTR2A) small molecule agonists, cell-based qHTS assay (AID 1963587). Also: nearly all actives have a fitted effect of over 30% in size. An outline of the steps: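 CHO cells stably expressing human HTR2A, plated 18 h, loaded with calcium dye 1 h at 37 C. Agonist mode: compounds added and intracellular calcium fluorescence recorded kinetically for 2 min at 1 sec intervals.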

Experiment [10] addresses Muscarinic acetylcholine receptor M1 (Homo sapiens) (UniProt P11229). As to the kind of experiment: Cholinergic receptor muscarinic 1 (CHRM1) small molecule agonists, cell-based qHTS assay (AID 1963589). Also: nearly all actives have a fitted effect of over 35% in size. In outline: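 qHTS, 15-point titration, 3 independent runs: compounds pin-transferred onto dye-loaded CHRM1-CHO cells (human M1), calcium fluorescence followed every second to detect agonism.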

For experiment [11], the target named is Beta-2 adrenergic receptor (Homo sapiens) (UniProt P07550). As to the kind of experiment: Adrenergic beta2 receptor (ADRB2) small molecule antagonists, cell-based qHTS assay (AID 1963592). Also: series mostly up to about 92 µM; nearly all actives have a fitted effect of over 50% in size. In outline: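 Assay format: CHO-ADRB2 cells, 18-20hr seeding at 37C/5% CO2, then compound plus 1nM isoproterenol agonist mix for 0.5hr RT. Homogeneous time-resolved fluorescence cAMP detection after 1hr, expressed as 665/615 nm ratio.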
Sequence of Beta-2 adrenergic receptor (Homo sapiens) (P07550 whole entry, looked up): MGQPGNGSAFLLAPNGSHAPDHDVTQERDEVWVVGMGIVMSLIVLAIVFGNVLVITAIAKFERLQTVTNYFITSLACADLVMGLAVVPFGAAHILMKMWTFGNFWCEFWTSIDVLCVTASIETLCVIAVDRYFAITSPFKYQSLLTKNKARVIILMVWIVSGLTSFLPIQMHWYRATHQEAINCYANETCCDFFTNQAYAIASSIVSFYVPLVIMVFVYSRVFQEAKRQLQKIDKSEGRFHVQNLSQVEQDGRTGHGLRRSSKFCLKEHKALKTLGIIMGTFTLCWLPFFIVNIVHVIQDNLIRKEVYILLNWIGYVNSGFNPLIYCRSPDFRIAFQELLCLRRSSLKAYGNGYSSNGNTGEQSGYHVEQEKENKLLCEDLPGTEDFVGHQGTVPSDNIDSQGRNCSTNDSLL

Experiment [12] addresses D(2) dopamine receptor (Homo sapiens) (UniProt P14416). As to the kind of experiment: Dopamine D2 receptor (DRD2) small molecule agonists, cell-based qHTS assay (AID 1963594). Also: nearly all actives have a fitted effect of over 35% in size. An outline of the steps:
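HEK293 cells stably expressing human DRD2, pre-treated with PDE inhibitor Ro20-1724 (0.1 mM final) and compound 10 min at room temperature, then stimulated with NKH477 (200nM […]) for 30 min. cAMP read by HTRF (665/620 nm).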

Experiment [13] shares this target. The experiment can be described thus: Dopamine D2 receptor (DRD2) small molecule antagonists, cell-based qHTS assay (AID 1963595; active = well fitted inhibition curve with a large enough effect in the signal ratio in the repeat runs, with a control signal flat; the % refers to the signal ratio). In outline: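 Antagonist mode in DRD2-HEK293 cells: after compound addition with 0.1 mM Ro20-1724, cells received quinpirole (12 nM) and NKH477 (200 nM) for 30 min at room temperature; HTRF cAMP read after 1 h detection.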
A short description of experiment [14]: p53 small molecule agonists, cell-based qHTS assay: qHTS cell viability counter screen (AID 1963581). Also: nearly all actives have a fitted effect of over 45% in size. In outline: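 Multiplexed with the reporter read, a CellTiter-Glo step (30 min, room temperature) gauges ATP-based viability of HCT-116 p53RE-bla cells after 16 h compound incubation at 37 C.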
Experiment [15] is described as follows: p53 small molecule agonists, cell-based qHTS assay (AID 1963582; active = well fitted activation curve with a large enough effect in the signal ratio in the repeat runs, not every such curve was filed as active; the % refers to the signal ratio). An outline of the steps: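 Beta-lactamase reporter cells (p53RE-bla) treated with compounds for 16 h at 37 C; FRET substrate, 2 h, room temperature; fluorescence intensity.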
Experiment [16] can be described thus: cAMP Responsive Elements (CRE) small molecule agonists, cell-based qHTS assay (AID 1963590). In outline: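 Quantitative HTS for CRE agonists: HEK 293T CRE-bla cells, overnight plating, 3 h compound incubation at 37 C/5% CO2, then 2 h room-temperature LiveBLAzer B/G FRET substrate loading.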
A short description of experiment [17]: cAMP Responsive Elements (CRE) small molecule antagonists, cell-based qHTS assay (AID 1963591; active = well fitted inhibition curve with a large enough effect in the signal ratio in the repeat runs, not every such curve was filed as active; the % refers to the signal ratio). In outline: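 Fluorescence intensity from cleaved LiveBLAzer B/G substrate (2 h, room temperature) quantified CRE-bla activity in HEK 293T cells exposed 3 h to compound with 0.25 uM final NKH477.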
Experiment [18] can be described thus: G protein-coupled receptor (GPCR) small molecule agonists, calcium flux assay: HEK293 wild type cell line counter screen (AID 1920065). An outline of the steps:
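Non-specific calcium responders were flagged by adding DMSO-dissolved compounds to dye-loaded cells and reading 480/540 nm fluorescence each second for 3 min; ATP served as positive control.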

Experiment [19] is described as follows: p53 small molecule agonists, cell-based qHTS assay with human liver microsomes: qHTS cell viability counter screen (AID 1963579). Also: nearly all actives have a fitted effect of over 45% in size. In outline:
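After the 460/530 nm beta-lactamase read, CellTiter-Glo was added to the same wells and luminescence measured after 30 min at room temperature, giving viability of p53RE-bla cells treated 16 h with compounds plus microsomes and NADPH.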

Experiment [20] has as its target Muscarinic acetylcholine receptor M1 (Homo sapiens) (UniProt P11229). As to the kind of experiment: Cholinergic receptor muscarinic 1 (CHRM1) small molecule antagonists, cell-based qHTS assay (AID 1963588). Also: nearly all actives have a fitted effect of over 40% in size. An outline of the steps:
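Compounds were tested at 15 concentrations in three independent runs. Dye-loaded CHRM1-CHO cells were exposed 5 min at room temperature before stimulation by acetylcholine added at 50nM. Intracellular calcium was read kinetically on FDSS for 3 min.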

Sequence of Gonadotropin-releasing hormone receptor (Homo sapiens) (P30968 whole entry, looked up): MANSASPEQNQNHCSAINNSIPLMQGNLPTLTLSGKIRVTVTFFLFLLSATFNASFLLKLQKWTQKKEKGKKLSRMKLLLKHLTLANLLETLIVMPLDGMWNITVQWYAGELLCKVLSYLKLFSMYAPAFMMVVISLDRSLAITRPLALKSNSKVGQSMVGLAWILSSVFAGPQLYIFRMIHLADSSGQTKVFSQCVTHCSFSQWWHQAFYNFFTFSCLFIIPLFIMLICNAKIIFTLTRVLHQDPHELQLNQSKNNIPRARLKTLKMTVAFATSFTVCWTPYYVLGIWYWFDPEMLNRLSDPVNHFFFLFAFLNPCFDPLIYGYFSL
Sequence of Muscarinic acetylcholine receptor M1 (Homo sapiens) (P11229 whole entry, looked up): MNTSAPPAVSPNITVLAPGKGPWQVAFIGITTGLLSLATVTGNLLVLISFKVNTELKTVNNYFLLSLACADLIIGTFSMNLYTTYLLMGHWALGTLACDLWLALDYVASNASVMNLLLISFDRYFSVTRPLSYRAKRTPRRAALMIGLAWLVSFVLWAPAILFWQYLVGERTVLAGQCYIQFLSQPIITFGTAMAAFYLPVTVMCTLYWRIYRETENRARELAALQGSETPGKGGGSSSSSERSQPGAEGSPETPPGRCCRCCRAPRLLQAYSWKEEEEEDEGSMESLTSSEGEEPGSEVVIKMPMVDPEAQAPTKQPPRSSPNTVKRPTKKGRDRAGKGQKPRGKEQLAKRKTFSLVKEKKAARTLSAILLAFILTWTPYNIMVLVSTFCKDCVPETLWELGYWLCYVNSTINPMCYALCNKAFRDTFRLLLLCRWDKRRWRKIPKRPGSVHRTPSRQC
Sequence of D(2) dopamine receptor (Homo sapiens) (P14416 whole entry, looked up): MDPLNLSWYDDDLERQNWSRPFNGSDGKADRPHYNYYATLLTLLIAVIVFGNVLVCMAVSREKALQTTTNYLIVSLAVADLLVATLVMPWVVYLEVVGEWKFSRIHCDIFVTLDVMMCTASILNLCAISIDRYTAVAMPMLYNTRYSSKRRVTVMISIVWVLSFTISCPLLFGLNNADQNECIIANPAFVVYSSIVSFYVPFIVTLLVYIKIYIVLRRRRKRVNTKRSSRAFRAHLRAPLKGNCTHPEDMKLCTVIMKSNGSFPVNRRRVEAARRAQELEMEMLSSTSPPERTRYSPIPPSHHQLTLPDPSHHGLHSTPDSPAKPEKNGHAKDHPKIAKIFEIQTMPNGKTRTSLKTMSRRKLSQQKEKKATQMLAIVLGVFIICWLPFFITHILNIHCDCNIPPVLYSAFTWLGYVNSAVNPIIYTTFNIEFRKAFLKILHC
Sequence of KiSS-1 receptor (Homo sapiens) (Q969F8 whole entry, looked up): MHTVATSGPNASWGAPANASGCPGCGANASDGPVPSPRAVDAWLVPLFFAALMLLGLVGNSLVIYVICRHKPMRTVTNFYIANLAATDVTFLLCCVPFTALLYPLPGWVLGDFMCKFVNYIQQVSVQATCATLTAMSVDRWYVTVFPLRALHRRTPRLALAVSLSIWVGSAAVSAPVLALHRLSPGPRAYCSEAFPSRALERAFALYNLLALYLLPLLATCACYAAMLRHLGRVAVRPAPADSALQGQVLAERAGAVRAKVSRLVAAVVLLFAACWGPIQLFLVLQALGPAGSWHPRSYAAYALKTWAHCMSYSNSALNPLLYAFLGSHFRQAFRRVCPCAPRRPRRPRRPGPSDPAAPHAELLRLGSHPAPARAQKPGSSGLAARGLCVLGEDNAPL
Sequence of 5-hydroxytryptamine receptor 2A (Homo sapiens) (P28223 whole entry, looked up): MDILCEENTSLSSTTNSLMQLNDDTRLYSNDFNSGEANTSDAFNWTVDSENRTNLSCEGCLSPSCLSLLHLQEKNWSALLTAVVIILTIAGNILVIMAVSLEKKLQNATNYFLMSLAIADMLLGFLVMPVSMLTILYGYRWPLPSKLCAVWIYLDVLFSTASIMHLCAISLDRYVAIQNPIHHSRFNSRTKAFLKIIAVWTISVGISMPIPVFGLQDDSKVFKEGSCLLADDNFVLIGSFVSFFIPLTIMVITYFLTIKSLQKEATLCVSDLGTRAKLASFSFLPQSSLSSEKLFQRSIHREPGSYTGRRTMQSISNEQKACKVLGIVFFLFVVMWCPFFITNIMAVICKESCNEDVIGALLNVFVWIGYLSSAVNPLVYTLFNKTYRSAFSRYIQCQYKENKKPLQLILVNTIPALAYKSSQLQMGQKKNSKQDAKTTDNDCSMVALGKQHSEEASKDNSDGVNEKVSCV

As to `CC(C)(c1cc(Br)c(OCCO)c(Br)c1)c1cc(Br)c(OCCO)c(Br)c1`, in experiment [1], the Potency is 37.7 µM (active). The Potency entry in experiment [2], in experiment [3], in [5], in experiment [6], in [7] and in experiment [8] was “inactive” each time. In addition, the Potency result in [9], in experiment [10], in experiment [11], in experiment [12] and in experiment [13] was “inactive” each time. In addition, the result in [4] was inactive.

As for `CCOc1ccc(NC(=O)OC(C)C)cc1OCC`, the Potency entry in experiment [1], in [2], in experiment [3], in experiment [5], in experiment [6] and in [7] was “inactive” each time. For the same compound, the Potency entry in experiment [14], in experiment [15], in experiment [8], in experiment [9], in experiment [10] and in experiment [16] was “inactive” each time. For the same compound, the Potency entry in experiment [17], in experiment [11], in [12] and in [13] was “inactive” each time. In addition, in [4], the outcome was inactive.

As to `N[C@H](C(=O)O)[C@@H](O)c1ccc(O)c(O)c1`, the Potency entry in experiment [1], in experiment [2], in experiment [3], in experiment [5], in experiment [6] and in [19] was “inactive” each time. Further, the Potency entry in [7], in experiment [14], in experiment [15], in [8], in experiment [9] and in [20] was “inactive” each time. In addition, the Potency entry in [10], in experiment [16], in [17], in experiment [11], in [12] and in [13] was “inactive” throughout. Further, the outcome in experiment [18] was inactive.

Turning to `CC(C)(C)C1(CCc2ccc(Cl)cc2)CO1` (configuration not stated), the Potency entry in [1], in experiment [2], in [3], in experiment [5], in experiment [6] and in [19] was “inactive” throughout. For the same compound, the Potency entry in [7], in experiment [14], in [15], in experiment [8], in experiment [9] and in experiment [20] was “inactive” each time. Further, the Potency result in [10], in [16], in [17], in [11], in experiment [12] and in experiment [13] was “inactive” in each case. The outcome in experiment [18] was inactive.

With `N#Cc1cscn1`, the Potency result in [1], in experiment [2], in [3], in experiment [5], in [6] and in [19] was “inactive” throughout. In addition, the Potency result in experiment [7], in [14], in experiment [15], in experiment [8], in [9] and in [20] was “inactive” each time. In addition, the Potency entry in [10], in experiment [16], in [17], in experiment [11], in experiment [12] and in experiment [13] was “inactive” in each case. For the same compound, the result in experiment [18] was inactive.

Turning to `CC(C)=CCC/C(C)=C/COC=O`, the Potency result in experiment [1], in experiment [2], in experiment [3], in [5], in [6] and in [19] was “inactive” each time. Also, the Potency result in experiment [7], in experiment [14], in experiment [15], in experiment [8], in [9] and in experiment [20] was “inactive” throughout. For the same compound, the Potency result in [10], in [16], in experiment [17], in [11], in experiment [12] and in experiment [13] was “inactive” each time. In addition, in [18], the result was inactive.

On to `CCOC(=O)[C@H](O)[C@@H](O)C(=O)OCC`, for which the Potency result in experiment [1], in experiment [2], in [3], in experiment [19], in [7] and in experiment [14] was “inactive” in each case. The Potency entry in experiment [15], in [9], in experiment [20], in experiment [10], in [16] and in experiment [17] was “inactive” throughout. Also, the Potency entry in [11], in [12] and in experiment [13] was “inactive” throughout. Moreover, the result in experiment [4] was inactive.
